Data from PubChem BioAssay (NCI).
Compounds without any hit were thinned out: in the full panel of roughly 79,000, 15% have a hit. Active and inactive are the calls of the source. Rule as the data show it: active = growth inhibition above about 70%; inactive = the rest.

Legend:
[1] = NCI Yeast Anticancer Drug Screen. Data for the rad50 strain (AID 155);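 also: 0% = growth of vehicle-only cultures of the same strain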; conditions: S. cerevisiae rad50 strain growth inhibition; at 50.0 µM; hits give high values
Outline: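 Growth of the mutant yeast was measured after compound exposure and referenced to vehicle-treated cultures.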

[2] = NCI Yeast Anticancer Drug Screen. Data for the mec2-1 strain (AID 157); conditions: S. cerevisiae mec2-1 strain, at 50.0 µM, hits give high values
Outline: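 Vehicle-treated cultures served as reference for growth inhibition of compound-exposed mec2-1 yeast.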

[3] = NCI Yeast Anticancer Drug Screen. Data for the sgs1 mgt1 strain (AID 161);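 also: 0% = growth of cultures given vehicle only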; conditions: S. cerevisiae sgs1 mgt1 strain, at 50.0 µM, hits give high values
Outline: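 Inhibition of yeast growth, normalised to vehicle-treated controls, is reported for a strain bearing genetic alterations in DNA damage repair.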

[4] = NCI Yeast Anticancer Drug Screen. Data for the cln2 rad14 strain (AID 165);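 also: 0% = growth equal to vehicle treated cultures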; conditions: S. cerevisiae cln2 rad14 strain, at 50.0 µM, hits give high values
Outline: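 Each compound was tested on cln2 rad14 yeast. Inhibition of growth was calculated against vehicle-exposed controls.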

[5] = NCI Yeast Anticancer Drug Screen. Data for the bub3 strain (AID 167); conditions: S. cerevisiae bub3 mutant strain, at 50.0 µM, hits give high values
Outline: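 Whole-cell yeast assay. The mutant strain was incubated with compounds, and growth inhibition was determined by comparison with vehicle-treated cells.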

[6] = NCI Yeast Anticancer Drug Screen. Data for the mlh1 rad18 strain (AID 175); conditions: S. cerevisiae mlh1 rad18 strain growth inhibition; at 50.0 µM; hits give high values
Outline: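 Vehicle-treated cultures served as the reference for growth inhibition in a yeast strain carrying DNA damage repair alterations exposed to each compound.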

Measured: growth inhibition

CCOC(=O)/C=C/C1(CCOC(C)=O)CCCCC1
inactive: [1] 12.8% | [2] -27.8% | [3] -2.9% | [4] 21% | [5] -4% | [6] 14.9%

Cc1ccc(S(=O)(=O)OCC2C(c3ccccc3)CCC(c3ccccc3)C2COS(=O)(=O)c2ccc(C)cc2)cc1 (stereo unspecified)
inactive: [1] -5.6% | [2] -5.4% | [3] -16.1% | [4] -28.6% | [5] 4.25% | [6] 4.45%

CCCCCC/C(CC(=O)CCC(=O)NCCc1ccccc1)=N\Nc1ccc([N+](=O)[O-])cc1[N+](=O)[O-]
inactive: [1] -0.2% | [2] 14.9% | [3] -35.5% | [4] 34.2% | [5] 11.9% | [6] -1.7%

ON(C(=NCc1ccccc1)c1ccccc1)c1ccccc1
inactive: [1] 2.25% | [2] 10.6% | [3] 9.65% | [4] -17.4% | [5] 12.4% | [6] 14.7%

CCCCC(O)(CCCC)CC(C)(C)C
inactive: [1] -3.3% | [2] 1.6% | [3] -9% | [4] 18.7% | [5] 2.65% | [6] -1.35%

C=C(C)C(O)CC (stereo unspecified)
inactive: [1] 24.6% | [2] -30.7% | [3] 15.3% | [4] 4.3% | [5] 10.9% | [6] 20.4%

COC(=O)C1CC2CC1C1C2SC(F)(F)C1(F)F (stereo unspecified)
inactive: [1] 0.2% | [2] -1.7% | [3] 6.4% | [4] 7.8% | [5] -5% | [6] 17.1%

Cn1c(N)c(/C=C/C(=O)Oc2ccccc2)c(=O)n(C)c1=O
inactive: [1] 49.7% | [2] 18.4% | [3] 16.5% | [4] 16.8% | [5] -8.8% | [6] -43.1%

O=C([CH-]C(=O)C(F)(F)F)c1ccccc1.O=C([CH-]C(=O)C(F)(F)F)c1ccccc1.O=C([CH-]C(=O)C(F)(F)F)c1ccccc1.[Ru+3]
inactive: [1] -11.2% | [2] -13.8% | [3] -11.5% | [4] -22.7% | [5] 9.8% | [6] 4.75%

O=C1Nc2ccccc2/C1=N\[O-].O=C1Nc2ccccc2/C1=N\[O-].[Cu+2]
inactive: [1] -10.2% | [2] -5.5% | [3] -30.5% | [4] -0.3% | [5] -23.4% | [6] -21.1%

Cc1cc(O)c(C(C)C)cc1NC(=S)Nc1ccc(S(=O)(=O)c2ccc(NC(=S)Nc3cc(C(C)C)c(O)cc3C)cc2)cc1
inactive: [1] 7.55% | [2] 20.1% | [3] 36.9% | [4] 17.9% | [5] 6.65% | [6] 51.2%

CCOC(=O)C1(C)CCc2sc(N)c(C#N)c21 (stereo unspecified)
inactive: [1] -29.2% | [2] -2.4% | [3] 3.75% | [4] -10.8% | [5] 2.8% | [6] -8.5%

O=c1oc2c3ccc4ccccc4c3n(Cc3nc4ccccc4[nH]3)c2c2ccccc12
inactive: [1] 22.1% | [2] 12.2% | [3] 19.7% | [4] 28.6% | [5] 14.6% | [6] 25.2%

CC#CC(O)(C(=O)OC1CCCN(C)C1)C1=CC=CCC1 (stereo unspecified)
inactive: [1] 11.7% | [2] 8.25% | [3] 13.2% | [4] 5% | [5] -1.75% | [6] 27.4%

CCC(C)(O)C(=O)O (stereo unspecified)
inactive: [1] 9.8% | [2] -9.4% | [3] -32.4% | [4] -4.75% | [5] -13.3% | [6] -15.2%

COc1ccc(C2OCC(COC(C)=O)O2)cc1OC (stereo unspecified)
inactive: [1] -11% | [2] 6.4% | [3] 1.2% | [4] -17.9% | [5] 26.5% | [6] 10.4%

COc1cc(C(C)c2cc3c(cc2OCCNC(=O)COc2cc4c(cc2C(C)c2cc(OC)c(OC)c(OC)c2)OCO4)OCO3)cc(OC)c1OC (stereo unspecified)
inactive: [1] -31.9% | [2] -28.6% | [3] -25.6% | [4] 4.8% | [5] -19.6% | [6] -24.9%

C(/C=N/NC1=NCCCN1)=N\NC1=NCCCN1
inactive: [1] -3.5% | [2] -15.2% | [3] -14.6% | [4] 10.9% | [5] -33.1% | [6] -14.2%

CN1C(=O)c2ccccc2C(O)(c2ccccc2)C1(O)c1ccccc1 (stereo unspecified)
inactive: [1] -6.3% | [2] -20.9% | [3] -26.7% | [4] 12.2% | [5] -12.2% | [6] -38.9%

Nc1ncnc2c1ncn2-c1ccc(N(CCO)CCO)cc1
inactive: [1] 5.5% | [2] -12.3% | [3] -1.15% | [4] -30.2% | [5] -9.45% | [6] 8.35%

Cc1ccncc1S(=O)(=O)O
inactive: [1] 14.6% | [2] 8.85% | [3] 2.3% | [4] -12.2% | [5] 1.7% | [6] 1.75%

BrCCCCOc1ccccc1
inactive: [1] 3.5% | [2] 2.65% | [3] -11.3% | [4] -4.25% | [5] -2.7% | [6] 2.7%

Clc1ccc(-c2cc(-c3ccc(Cl)cc3)n(-c3ccccc3)n2)cc1
inactive: [1] -17.5% | [2] -33.9% | [3] -24.2% | [4] 4% | [5] 6.55% | [6] -9.2%

O=C(O)C(=O)C(c1ccccc1)c1ccccc1
inactive: [1] -0.4% | [2] 6.9% | [3] -21.1% | [4] -29.1% | [5] -22.9% | [6] -5.3%

O=C1Cc2c([nH]c3c(Cl)cccc23)-c2ccccc2N1
inactive: [1] -4.65% | [2] 14.6% | [3] -19.2% | [4] 21.8% | [5] 4.5% | [6] -23.4%

CSC1=NC=C(C#N)C2=NC(c3c(F)cccc3Cl)NN12 (stereo unspecified)
inactive: [1] 30.3% | [2] 7.65% | [3] 35.3% | [4] 26.2% | [5] 24.6% | [6] 26.8%

O=c1[nH]c2ccccc2c2ccc(Br)cc12
inactive: [1] 17.4% | [2] -6.1% | [3] -2.65% | [4] 7.3% | [5] -3% | [6] 18.5%

CC(=O)c1cccc(NC(=O)C(=O)C(C(=O)c2ccccc2F)C2OC(=O)c3ccccc32)c1 (stereo unspecified)
inactive: [1] 9.2% | [2] -7.2% | [3] -5.45% | [4] 3.7% | [5] -6.2% | [6] -4.05%

CSCCCO
inactive: [1] -12.8% | [2] -20.6% | [3] 10.5% | [4] -39.1% | [5] -2.45% | [6] -7.4%

CCCCc1ccccn1
inactive: [1] -9.1% | [2] 4.15% | [3] 14.1% | [4] -42.5% | [5] 7.4% | [6] 16.9%

CCOC(=O)C(CO)C1CCCC1 (stereo unspecified)
inactive: [1] 10.3% | [2] -2.65% | [3] 7.9% | [4] -5.4% | [5] 5.05% | [6] 2.75%

CCOC(=O)C12CCC(=O)C=C1[C@@H](C)C(=O)CC2 (stereo partly specified)
inactive: [1] -20.1% | [2] -48.6% | [3] -41.1% | [4] -10.2% | [5] -34.7% | [6] -23.4%

COC(=O)NN=C1C(C)(C)C(=NNC(=O)OC)C1(C)C
inactive: [1] 2.25% | [2] -15.5% | [3] -8.6% | [4] 27.1% | [5] -17.6% | [6] -5.4%

CCCC(C)C1CCC(=O)CC1 (stereo unspecified)
inactive: [1] 5.85% | [2] 0.3% | [3] 0.75% | [4] -4.3% | [5] 1.95% | [6] -0.2%

CCCc1c(C(=O)O)c(-c2cccc3ccccc23)c(CCC)c2c1-c1cccc3cccc-2c13
inactive: [1] 54.5% | [2] 35% | [5] 30.2%
active: [3] 76% | [4] 71.2% | [6] 73.5%

COc1cc(C2=N/C(=C\C=C\c3ccccc3)C(=O)O2)cc(OC)c1OC
inactive: [1] 16.8% | [2] 16% | [3] 21.9% | [4] 18.9% | [5] 18.8% | [6] 16.9%

CC(/C=N/N(C)C)=N\N(C)C
inactive: [1] -3.75% | [2] 5.3% | [3] -5.65% | [4] -60.4% | [5] 32.2% | [6] -21.4%

Cn1c(=O)c2conc2n(-c2ccc(Cl)cc2)c1=O
inactive: [1] 11.2% | [2] -0.1% | [3] -12.2% | [4] -19.9% | [5] 2.55% | [6] -3.25%

O=c1c2c([nH]c(=S)n1-c1ccccc1)NCCC2
inactive: [1] -13.8% | [2] -1.25% | [3] -11.6% | [4] 3.3% | [5] 9.55% | [6] 0.4%

COc1ccc(C(O)C2CCCN(C)S2(=O)=O)cc1 (stereo unspecified)
inactive: [1] 13.4% | [2] 21.9% | [3] 2.75% | [4] 15.5% | [5] 30.6% | [6] 15.6%

O=C(O)c1cnc2cc3c(cc2c1Nc1cccc(C(F)(F)F)c1)OCO3
inactive: [1] 29% | [2] -8.85% | [3] 5.15% | [4] 6.7% | [5] 29.4% | [6] 4.05%
